The target of assay [1] is RAC-alpha serine/threonine-protein kinase (Homo sapiens) (UniProt P31749). The following applies: at 0.1 µM.
Assay [2] shares this target. The following applies: at 1 µM.
The target of assay [3] is RAC-beta serine/threonine-protein kinase (Homo sapiens) (UniProt P31751). The following applies: at 0.1 µM.
Assay [4] shares this target. The following applies: at 1 µM.
Assay [5] addresses RAC-gamma serine/threonine-protein kinase (Homo sapiens) (UniProt Q9Y243). The following applies: at 0.1 µM.
The target is the same in assay [6]. The following applies: at 1 µM.
For assay [7], the target named is G protein-coupled receptor kinase 6 (Homo sapiens) (UniProt P43250). The following applies: at 0.1 µM.
Sequence of G protein-coupled receptor kinase 6 (Homo sapiens) (P43250 whole entry, looked up): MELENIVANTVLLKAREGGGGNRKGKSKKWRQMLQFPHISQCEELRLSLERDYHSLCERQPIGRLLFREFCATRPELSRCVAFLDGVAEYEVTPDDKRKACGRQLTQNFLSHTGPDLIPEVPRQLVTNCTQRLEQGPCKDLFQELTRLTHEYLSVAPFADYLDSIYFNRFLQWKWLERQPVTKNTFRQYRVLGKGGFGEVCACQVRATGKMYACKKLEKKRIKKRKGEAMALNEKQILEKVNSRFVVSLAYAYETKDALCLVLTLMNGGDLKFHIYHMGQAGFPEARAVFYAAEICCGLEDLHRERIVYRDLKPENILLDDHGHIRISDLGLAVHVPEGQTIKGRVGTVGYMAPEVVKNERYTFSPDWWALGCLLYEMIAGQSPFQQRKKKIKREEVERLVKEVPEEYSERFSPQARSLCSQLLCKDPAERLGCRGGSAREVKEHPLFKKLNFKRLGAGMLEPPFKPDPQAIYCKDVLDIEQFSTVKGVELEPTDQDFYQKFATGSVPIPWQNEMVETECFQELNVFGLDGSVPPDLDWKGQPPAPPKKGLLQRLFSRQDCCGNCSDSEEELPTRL
The target is the same in assay [8]. The following applies: at 1 µM.
The target in assay [9] is T1, Rhodopsin kinase GRK7 (Homo sapiens) (UniProt Q8WTQ7).
T1 sequence (whole entry): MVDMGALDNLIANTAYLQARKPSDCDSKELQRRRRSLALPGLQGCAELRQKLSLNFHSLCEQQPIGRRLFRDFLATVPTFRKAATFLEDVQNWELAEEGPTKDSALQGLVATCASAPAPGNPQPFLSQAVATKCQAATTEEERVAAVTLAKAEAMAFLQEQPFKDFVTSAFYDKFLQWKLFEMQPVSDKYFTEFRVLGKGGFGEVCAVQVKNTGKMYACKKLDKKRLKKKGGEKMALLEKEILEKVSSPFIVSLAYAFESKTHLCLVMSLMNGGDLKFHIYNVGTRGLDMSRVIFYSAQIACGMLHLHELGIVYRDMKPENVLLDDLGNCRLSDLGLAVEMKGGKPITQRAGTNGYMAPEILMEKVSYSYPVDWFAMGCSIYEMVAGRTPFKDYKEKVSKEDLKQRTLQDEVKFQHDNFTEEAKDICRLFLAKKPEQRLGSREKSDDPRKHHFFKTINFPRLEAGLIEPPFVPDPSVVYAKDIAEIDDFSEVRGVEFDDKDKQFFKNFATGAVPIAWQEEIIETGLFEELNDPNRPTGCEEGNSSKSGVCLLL
Particulars: at 0.1 µM.

Assay [10] deals with T1, Rhodopsin kinase GRK7 (Homo sapiens). Particulars: at 1 µM.

The structures appear in SMILES notation.

Sequence of RAC-beta serine/threonine-protein kinase (Homo sapiens) (P31751 whole entry): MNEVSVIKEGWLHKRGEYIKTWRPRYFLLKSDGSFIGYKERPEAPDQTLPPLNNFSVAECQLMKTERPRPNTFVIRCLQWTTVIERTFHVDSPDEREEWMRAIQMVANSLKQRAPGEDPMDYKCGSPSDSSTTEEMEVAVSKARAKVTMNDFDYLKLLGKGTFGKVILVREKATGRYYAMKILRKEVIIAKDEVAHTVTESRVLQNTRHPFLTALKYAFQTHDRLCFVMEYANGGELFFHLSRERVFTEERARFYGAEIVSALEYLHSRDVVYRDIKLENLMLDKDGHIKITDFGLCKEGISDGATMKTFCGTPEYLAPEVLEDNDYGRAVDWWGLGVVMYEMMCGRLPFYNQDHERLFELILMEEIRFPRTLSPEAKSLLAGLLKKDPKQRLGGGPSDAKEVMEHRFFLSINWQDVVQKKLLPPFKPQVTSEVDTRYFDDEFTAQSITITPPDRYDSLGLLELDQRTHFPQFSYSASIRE
Sequence of RAC-gamma serine/threonine-protein kinase (Homo sapiens) (Q9Y243 whole entry): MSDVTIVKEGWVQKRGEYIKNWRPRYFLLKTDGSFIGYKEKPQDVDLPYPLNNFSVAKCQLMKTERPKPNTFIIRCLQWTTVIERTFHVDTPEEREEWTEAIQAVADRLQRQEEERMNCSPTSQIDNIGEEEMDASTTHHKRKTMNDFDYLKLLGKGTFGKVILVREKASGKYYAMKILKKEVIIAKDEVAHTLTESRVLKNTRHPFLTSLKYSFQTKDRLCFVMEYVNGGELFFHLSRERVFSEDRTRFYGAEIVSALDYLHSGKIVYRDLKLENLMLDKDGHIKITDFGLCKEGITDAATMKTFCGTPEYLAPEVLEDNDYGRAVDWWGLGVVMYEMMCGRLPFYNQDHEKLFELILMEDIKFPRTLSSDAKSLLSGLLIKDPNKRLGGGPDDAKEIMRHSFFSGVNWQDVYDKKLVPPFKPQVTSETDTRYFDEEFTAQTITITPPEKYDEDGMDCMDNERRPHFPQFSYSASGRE
Sequence of RAC-alpha serine/threonine-protein kinase (Homo sapiens) (P31749 whole entry): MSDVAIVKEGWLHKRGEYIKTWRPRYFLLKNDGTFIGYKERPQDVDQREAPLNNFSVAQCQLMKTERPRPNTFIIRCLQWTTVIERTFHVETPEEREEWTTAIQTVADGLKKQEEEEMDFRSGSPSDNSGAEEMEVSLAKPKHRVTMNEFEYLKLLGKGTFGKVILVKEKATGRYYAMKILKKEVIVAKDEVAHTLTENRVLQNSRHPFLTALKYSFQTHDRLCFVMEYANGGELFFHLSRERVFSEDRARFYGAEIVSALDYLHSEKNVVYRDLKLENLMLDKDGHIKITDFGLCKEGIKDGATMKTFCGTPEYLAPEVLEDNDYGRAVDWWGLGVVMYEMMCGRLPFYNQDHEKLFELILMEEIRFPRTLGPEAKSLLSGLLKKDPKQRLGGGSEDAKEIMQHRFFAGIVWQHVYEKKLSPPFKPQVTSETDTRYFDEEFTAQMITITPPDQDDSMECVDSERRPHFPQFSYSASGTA

`O=C1Nc2ccc(-c3cccnc3)cc2C1=Cc1cc(Br)c(O)c(Br)c1`: the inhibition in assay [1] is 1.65%; in [2] it was 2.74%; in [3] it was 1.49%; in assay [4] it was 2.84%; in assay [5], 1.24%; in assay [6] it was 1.67%. Moreover, the inhibition was 11.3% in assay [7], 46.1% in assay [8], 20% in assay [9] and 60.3% in [10].
For `COC(=O)Nc1nc2cc(Oc3ccc(NC(=O)Nc4cccc(Br)c4)cc3)ccc2[nH]1`, the inhibition is 0.46% in assay [1]; 0.17% in assay [2]; 1.35% in assay [3]; 1.01% in assay [4]; 1.37% in assay [5]; -2.06% in assay [6]. In addition, the inhibition in assay [7] turned out to be 4.28%; in assay [8], 6.2%; in assay [9], 3.16%; in [10] it was 25.9%.
In the case of `Nc1nccc(C#Cc2cncnc2Nc2ccc(OCc3cccc(F)c3)c(Cl)c2)n1`, the inhibition in [1] turned out to be 1.34%; in assay [2], 0.92%; in assay [3], 1.52%; in assay [4], 1.54%; in assay [5], 2.87%; in assay [6] it was 1.85%. Further, the inhibition in assay [7] is 1.35%; in assay [8] it was -4.58%; in assay [9], 4.51%; in assay [10] it was 1.2%.
Consider `Cc1cc(Cl)cc2c1NC(=O)C2=NNc1ccc(S(N)(=O)=O)cc1`, for which the inhibition was 0.38% in [1]; 0.03% in assay [2]; 0.6% in [3]; 1.11% in assay [4]; 0.3% in [5]; 0.71% in [6]. In addition, the inhibition in assay [7] amounted to 7.71%; in assay [8], 11%; in assay [9], 5.48%; in assay [10], 13.2%.
For `CS(=O)(=O)CCNCc1nc(-c2ccc3ncnc(Nc4ccc(OCc5cccc(C(F)(F)F)c5)cc4)c3c2)cs1`, the inhibition was 0.2% in [1]; -0.66% in assay [2]; -0.39% in assay [3]; 0.39% in [4]; 0.84% in [5]; 1.91% in assay [6]. Further, the inhibition was 0.43% in assay [7], 0.06% in assay [8], 3.85% in assay [9] and -1.01% in assay [10].
For the molecule `CS(=O)(=O)Nc1cccc(-c2ccc3c(NC(=O)C4CC4)n[nH]c3c2)c1`, the inhibition in assay [1] is 0.47%; in assay [2], -0.39%; in assay [3], 0.26%; in assay [4] it was 0.15%; in [5], 0.35%; in assay [6] it was -2.8%. The inhibition was 1.58% in [7], -0.72% in assay [8], 0.25% in assay [9] and 2.21% in assay [10].
In the case of `ON=C1CCc2cc(-c3nc(C4CCNCC4)[nH]c3-c3ccncc3)ccc21`, the inhibition in assay [1] was 0.07%; in assay [2] it was -0.21%; in assay [3], 0.72%; in assay [4], -1.73%; in assay [5] it was -0.56%; in assay [6], 0.98%. In addition, the inhibition in assay [7] is 0.43%; in assay [8], -2.74%; in assay [9], -0.92%; in [10] it was 1.83%.
`O=S(=O)(CCOCc1ccc(-c2ccc3ncnc(Nc4ccc(OCc5cccc(F)c5)c(Cl)c4)c3c2)o1)c1ccccc1`: the inhibition in assay [1] was -0.1%; in [2] it was -0.35%; in assay [3] it was 0.2%; in assay [4], 1.21%; in assay [5] it was -0.84%; in [6], 3.06%. In addition, the inhibition amounted to 0.84% in assay [7], 0.78% in assay [8], 7.97% in [9] and 4.68% in assay [10].
Take `Cc1cc(-c2ccccn2)cc(C)c1/C=C/c1cncc(-c2nn[nH]n2)c1`: the inhibition in assay [1] was determined as 1.14%; in [2] it was 0.85%; in [3], 0.53%; in [4] it was 1.57%; in assay [5], 2.14%; in assay [6], 2.17%. Further, the inhibition is 5.67% in assay [7], 1.26% in assay [8], 9.3% in assay [9] and 7.66% in assay [10].
Regarding `CN(C)CCCn1c(-c2nonc2N)nc2cnccc21`, the inhibition was found to be 0.01% in assay [1]; 1.38% in assay [2]; 1.85% in assay [3]; 3.82% in assay [4]; 0.92% in assay [5]; 1.84% in assay [6]. Besides, the inhibition in [7] was 3.78%; in [8] it was 3.55%; in assay [9], 2.61%; in assay [10] it was 5.07%.
As to `NS(=O)(=O)c1ccc(NC=C2C(=O)Nc3ccc4ncsc4c32)cc1`, the inhibition was 1.23% in assay [1]; -0.15% in assay [2]; 2.3% in [3]; 2.59% in assay [4]; 0.79% in [5]; 2.77% in assay [6]. In addition, the inhibition in assay [7] was found to be 6.28%; in [8], 35.5%; in assay [9], 6.78%; in [10], 22.4%.
In the case of `c1ccc(Nc2ncc(-c3ccccc3)o2)cc1`, the inhibition in assay [1] was found to be 1.4%; in [2], 0.83%; in [3], 0.54%; in assay [4], 2.99%; in assay [5], 1.75%; in assay [6] it was 3.46%. Besides, the inhibition was found to be 4.61% in assay [7], 4.8% in assay [8], 9.62% in assay [9] and 4.71% in assay [10].
Take `COc1ccc(-c2nn3ncccc3c2-c2ccnc(Nc3cccc(C(F)(F)F)c3)n2)cc1`: the inhibition in assay [1] turned out to be 0.68%; in assay [2], 0.72%; in assay [3] it was 1.23%; in [4], 1.84%; in assay [5], 0.37%; in assay [6], 1.95%. In addition, the inhibition was determined as 3.32% in [7], 2.16% in [8], 5.25% in [9] and 1.87% in [10].
For `Nc1nccc(-c2c(-c3ccc(F)cc3)ncn2CCCN2CCOCC2)n1`, the inhibition was 1.68% in assay [1]; 1.55% in assay [2]; 2.52% in assay [3]; 0.79% in [4]; 1.64% in assay [5]; 3.69% in assay [6]. Also, the inhibition in assay [7] came out at 4.54%; in [8] it was 5.62%; in assay [9] it was 2.89%; in assay [10] it was 8.32%.

These data come from ChEMBL document CHEMBL1961873, “Compounds: GSK PKIS; Assays: Nanosyn kinase panel” (2012).
